# Data from the supplement of paper PMC6555819.
# What was measured:
# Experiment in all cases: PBM binding z-score (relative to random genomic background probes); higher = stronger binding; sequences stand for … in GC…GCGATTGACAGCGTAGAATGAAGG
# [1] = tested on: FXR:RXRa (NR concentration 270 nM, RXRa partner concentration 90 nM)
# Procedure, shortened: (§1)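 Ligand-free nuclear receptor dimers were bound for 1 h to custom Agilent 4×180K protein-binding microarrays. Detection used antibodies against each partner (one per run). Binding z-scores rest on regression-normalized fluorescence, with random background probes as the reference.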
# [2] = tested on: LXRa:RXRa (NR concentration 270 nM, RXRa partner concentration 90 nM)
# Procedure, shortened: as §1
# [3] = tested on: LXRa homodimer (NR concentration 270 nM)
# Procedure, shortened: as §1
# [4] = tested on: LXRb:RXRa (NR concentration 270 nM, RXRa partner concentration 90 nM)
# Procedure, shortened: as §1
# [5] = tested on: LXRb homodimer (NR concentration 270 nM)
# Procedure, shortened: as §1
# [6] = tested on: PPARa:RXRa (NR concentration 270 nM, RXRa partner concentration 90 nM)
# Procedure, shortened: as §1
# [7] = tested on: PPARg:RXRa (NR concentration 180 nM, RXRa partner concentration 90 nM)
# Procedure, shortened: as §1
# [8] = tested on: PPARg:RXRa 270nM:90nM, anti-RXR (NR concentration 270 nM, RXRa partner concentration 90 nM)
# Procedure, shortened: as §1
# [9] = tested on: PPARg:RXRa 30nM:10nM, anti-RXR (NR concentration 30 nM, RXRa partner concentration 10 nM)
# Procedure, shortened: as §1
# [10] = tested on: PPARg:RXRa 90nM:30nM, anti-RXR (NR concentration 90 nM, RXRa partner concentration 30 nM)
# Procedure, shortened: as §1
Sequence,PBM binding z-score [1],PBM binding z-score [2],PBM binding z-score [3],PBM binding z-score [4],PBM binding z-score [5],PBM binding z-score [6],PBM binding z-score [7],PBM binding z-score [8],PBM binding z-score [9],PBM binding z-score [10]
CGTCCAAGGTCAAAGTTCAGTGAAGAGATGACGG,7.9,6.35,3.82,5.48,2.19,6.47,9.06,8.05,6.19,8.24
ATATTTAGGTTAGCTGGGGTCATTCAGACTAGGC,4.36,5.53,3.69,4.89,2.59,4.96,4.2,4.63,1.88,3.88
TGGAGTAGGTTAGGGGCATTCAGAATGGCGTCGA,1.13,0.934,0.271,1.91,1.89,1.98,2.21,3.05,1.46,2.46
AGAAAGAGGTTATTAAGATCAGGGAATTGCGGTC,2.15,2.15,0.442,1.75,0.379,2.71,1.18,1.43,0.665,1.29
ATATGTAGGTTAAGGGTTATTCAGGTTGGTTCGC,2.31,3.16,1.3,2.8,1.11,5.82,10.4,8.81,8.91,9.75
TGAATGAGGTTATAAGATCGGGGAACGTTGCAAA,1.36,1.27,-0.276,1.05,0.228,2.6,0.897,1.59,0.637,1.13
CAAACTAGGTCAAGGTCAAACTCGGTTTGTGCCA,7.27,5.63,4.45,4.69,1.71,6.2,9.59,7.65,6.72,7.91
TCTCGGAGGACACGAACGTCAGAGCTTTCCAGAG,0.0459,0.0114,-0.625,-0.532,-1.31,0.0688,0.0947,0.795,1.95,1.18
TCTAGCAGGCCAGAGAGTCACTCAAGAGGTACGG,-0.122,0.066,-0.75,-0.374,-1.55,0.177,0.656,1.18,1.72,1.4
CGAACGAGGGCAAGAGTTGATAGCAAATGCCGAT,0.442,0.206,-0.493,0.236,-0.921,1.52,2.3,2.48,0.687,1.92
CTCGAAAGGTCGTGCTCAGGTGACTATACCAAAC,5.25,3.88,0.561,3.69,0.323,4.97,2.84,3.95,1.46,2.76
CGAAATAGGTCATTGACAGGACAGTGAATAGTAA,6.1,5.06,1.3,3.58,0.828,5.64,6.83,6.73,4.21,6.12
ATATGTAGGTTACATCCGGTTCATTCAGGCTATG,1,4.13,1.07,2.07,0.614,3.53,5.17,4.39,2.2,3.81
CCGACTGGGCCATAAGGTTACCATAAGCCAGCCC,0.273,1.84,-0.402,0.636,-0.941,1.4,1.57,2.48,0.644,2.05
CCTAGTTGGTCAGGAGATCACACACCGGATATGA,0.118,0.263,0.478,0.0659,0.414,0.215,1.01,0.651,0.236,0.432
CGAACTCGGTCAGAACAGGACAGTGAAGGATGAT,0.127,0.0151,0.0405,-0.32,-0.669,0.415,0.904,0.142,0.197,0.033
ACAAGCAGGCCAAGGGTCACTCAAGATTAGTCCG,2.26,2.92,0.0513,2.56,-0.322,4.58,8.28,7.67,6.24,7.51
ATACCAAGGTGTTCGTGAGGTCGTTGATACTAAC,1.76,2.11,1.19,1.3,0.178,1.24,0.117,0.343,-0.0462,0.253
TCTATTAGTTGATCAGGGCAACCGAAACAGCGGA,0.646,0.456,0.302,0.505,0.641,0.282,0.218,2.02,3.78,2.67
ACTAGTTGGGCAGCTGAGGTCACACACAATTCGG,2.42,2.48,1.5,2.74,0.155,3.31,1.34,1.8,0.192,1.26
ATCTCTAGATAACCAAGTTCAGTGAATGCCGAAC,0.0637,0.348,0.591,0.348,0.0515,-0.00769,0.236,-0.141,0.124,-0.0247
TAGCCTAGGTAATGCGGGCCAGTATAGTGTCGGC,-1.49,-1.07,-0.66,-1.17,-1.38,-0.346,0.000474,-0.669,-0.676,-0.655
CCGACTGGGGCAAAGGTTAGCATACTCAGTACGA,0.945,0.762,-0.315,1.27,-1.29,4.88,10.7,8.69,9.08,9.54
CCTATTAGTTGAGCATAAGGGCAACCGAAGCTCG,0.0961,-0.117,0.193,-0.0125,0.346,0.124,0.333,0.305,-0.0457,0.368
